# Screens (PubChem)
# FUS suppressor – FUS proteinopathy suppression in yeast. S. cerevisiae FUS-expressing, growth rescue, OD600, 24 h. Potency, µM (series often up to 76.6 µM), most hits filed as activators. 0.24% of 390,000 active. AID 1347120; note: nearly all actives have a fitted effect of over 55% in size
#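 Restored growth of FUS-toxic S. cerevisiae, read as 600 nm absorbance after 24 h at 30C in galactose medium (starting OD 0.005). Controls CP55940 and DMSO.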
# TDP-43 yeast inh – inhibitors of TDP-43 toxicity in yeast; 1.8% of 410,000 active; TDP-43 expressing yeast growth rescue, BacTiter-Glo, 24 h; AID 652104; Potency, µM (series often up to 46.1 µM), hits mostly activators; note: nearly all actives have a fitted effect of over 50% in size
#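 Cell-based yeast growth screen: TDP-43 expression induced in galactose, inoculum OD600=0.02 after raffinose pregrowth to mid-log. Read-out BacTiter-Glo luminescence at 24 hr, 30 deg C; inhibition of toxicity seen as signal increase.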
# Abeta yeast res – compounds reversing amyloid beta toxicity in yeast; yeast expressing A-beta42, growth rescue, OD600, 48 h; response scale: 0% DMSO, 100% iron-clioquinol control; Potency, µM (top dose mostly 46.1 µM), actives largely listed as activators; 0.063% of 410,000 active; note: nearly all actives have a fitted effect of over 55% in size
#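 Yeast growth medium received pinned compounds, then yeast cells expressing toxic A-beta were added; plates incubated at 30 C for 48 hr. Growth read as absorbance at 600 nm, normalized to DMSO and equimolar FeCl3 plus clioquinol controls.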
# aSyn yeast inh – inhibitors of alpha-synuclein toxicity in yeast. Yeast expressing alpha-synuclein, growth rescue, BacTiter-Glo, 24 h. Potency, µM (doses to about 46.1 µM), hits mostly activators. 0.14% of 370,000 active; note: nearly all actives have a fitted effect of over 65% in size
#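 Readout is rescue of growth in alpha-synuclein-expressing yeast, so inhibitors of toxicity appear as activators. Growth after 24 hr at 30 deg C in galactose medium is quantified by luminescence.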
# Hits are given with their value; n = inactive; u = inconclusive; x = no result given; [ ] = remark or other dose. Shown are actives, neighbours in structure and some others; about 2.1% of the full set was active somewhere. Calls come from the whole dose curve; as a rule, active = well fitted curve in the direction sought with a large enough effect; inconclusive = small, poorly fitted or top-dose-only effect, or another doubt; inactive = no such curve, though single readings can be large; an effect the other way counts as inactive or inconclusive.
SMILES,FUS suppressor,TDP-43 yeast inh,Abeta yeast res,aSyn yeast inh
O=c1cc(CSc2ccc(Cl)cc2)nc(-c2ccccc2)[nH]1,n,n,n,n
Cc1scc(-c2n[nH]c(=S)n2Cc2ccccc2)c1C,x,u,n,n
CCCOc1ccc(CN(C(=O)c2nc(SC(C)C)ncc2Cl)C2CCS(=O)(=O)C2)cc1 (stereo unspecified),35µM,n,n,x
CNC(=O)c1c(NC(=O)c2cccc(C)c2)sc2c1CCC2,n,14.1µM,n,n
Cc1ccc(NC(=O)/C=C\C(=O)O)c([N+](=O)[O-])c1,x,u,n,n
CCC(=O)N(CC)c1nc(-c2ccc(OC)cc2)cs1,n,5µM,n,n
O=C(Nc1nnc([C@@H]2C[C@H](O)[C@@H](CO)O2)s1)Nc1cccc2ccccc12,n,n,n,n
COc1ccc(S(=O)(=O)N(C)C)cc1NC(=O)c1ccc(OCC(=O)N2CCOCC2)c(OC)c1,n,n,n,n
O=C(Nc1cccc(NC(=O)c2ccccc2Cl)c1)c1ccco1,n,18µM,n,n
O=C(N/N=C1/C(=O)c2cccc3cccc1c23)c1ccc(Cl)cc1,n,18µM,u,u
O=C(c1ccc(Cl)cc1)N1CCC(O)(CSc2ccc(Cl)cc2)CC1,n,35µM,n,u
COc1ccc(NC(=O)CN(C)C(=O)c2cc3c(s2)CCC3)cc1,n,n,n,n
COc1cccc(/C=C2\CCc3ccccc3C2=O)c1,n,n,n,n
CC[C@]1(C(=O)OC)[C@H]2C(=O)N(Cc3ccccc3)C(=O)[C@H]2[C@H]2CN(C)C(=NCc3ccccc3)N21,n,n,n,n
COc1ccc2sc(N(Cc3cccnc3)C(=O)c3cccs3)nc2c1,n,n,n,x
O=C(c1ccc([N+](=O)[O-])cc1)N1CCc2ccccc2C1,n,n[0.397 µM],n,n
COc1ccc(N2CCN(C(=O)C3CC(O)CN3S(=O)(=O)c3ccc([N+](=O)[O-])cc3)CC2)cc1 (stereo unspecified),x,n,u,n
COc1cccc(Cn2c(SCC(=O)N(C)c3ccccc3)nc3ccccc32)c1,u,17.8µM,n,x
COC(=O)[C@@]12C[C@@H](CC(=O)N3CCSCC3)C(=O)N(Cc3cccc4ccccc34)C1=CCC(C)(C)C2,u,n,n,n
Cc1cccc(C(=O)OC(C)C(=O)N2CCc3ccccc3C2)c1C (stereo unspecified),x,18µM,n,n
N#Cc1cccc(-c2nnc(SCc3ccccc3C#N)o2)c1,n,18µM,n,n
Cc1nc2ccc(Oc3ccccc3)cc2s1,n,n,n,n
CC(C)C(=O)NC(=S)/C=C1/N(C)c2ccccc2C1(C)C,n,35µM,u,n
COc1cc(/C=C/C(=O)c2c(O)ccc3c(C)cc(=O)oc23)ccc1O,n,u,n,5µM
CC(=O)Oc1ccc(/C=C(\NC(=O)c2cccc(Br)c2)C(=O)Nc2ccc(C(=O)O)cc2)cc1,n,n,n,n
SMILES,FUS suppressor,TDP-43 yeast inh,Abeta yeast res,aSyn yeast inh
CCCCCc1c(O)c2ccccc2[nH]c1=O,n,n,n,n
Cc1c(C(=S)Nc2ccccc2)cnn1-c1ccc([N+](=O)[O-])cc1,x,13µM,n,n
N/C(=N\OC(=O)/C=C/c1ccccc1)c1ccccc1,n,18µM,n,n
COc1ccccc1-c1cc(C(F)(F)F)nc(S(=O)(=O)CCCC(=O)NC(C)C)n1,n,n,n,n
CCCC12CN3CC(C)(CN(C1)C31CCCCC1)C2=O,n,n,n,n
Cc1ccc(-c2onc(C)c2C)cc1S(=O)(=O)NCc1cccs1,n,16µM,n,x
COc1ccc(C(=O)N2C=Cc3ccccc3C2C#N)cc1 (stereo unspecified),n,16µM,n,n
COc1ccc(N2CCN(C(=O)c3ccc(NS(=O)(=O)c4ccc(F)cc4)cc3)CC2)cc1,u,n,n,n
C/C=C/C1=CC(=O)C[C@H](c2ccc3c(c2)OCO3)C1,n,11µM,n,n
CC1(C)c2[nH]c3ccccc3c2C[C@H]2C(=O)N(Cc3ccccc3)C(=O)N21,n,x,u,x
c1ccc(CSc2nc3ncccn3n2)cc1,n,16µM,n,n[1.84 µM]
Cc1nc(Cl)sc1C(=O)Nc1ccc(C(C)(C)C)cc1,n,11µM,n,n
COc1cc([N+](=O)[O-])cc(/C=N/NC(=O)C(C)Nc2ccccc2C)c1O (stereo unspecified),x,20µM,n,n
COc1ccc(CNc2ccc(C)cc2)cc1Br,n,18µM,n,n
Nc1nn(-c2ccccc2)c(N)c1N=Nc1cccc(F)c1,n,u,n,n
COc1cc(C=CC(=O)c2ccccc2)cc(OC)c1OC,n,14.1µM,n,u
Cc1nc2ccccn2c1C(=O)N/N=C/c1ccc(CNC(=O)C(=O)Nc2ccccc2)o1,x,n,n,n
O=C(CNc1ccc(F)cc1)c1ccccc1,n,u,n,n
O=C(c1ccc2ccccc2c1)N1CCN(S(=O)(=O)/C=C/c2ccccc2)CC1,n,u,n,n
COc1ccccc1-c1cc(-c2ccc(O)cc2)nc(N)c1C#N,n,32µM,n,n
CC(C)c1ccccc1NC(=O)CSc1nnc(COc2ccccc2Cl)o1,n,20µM,n,x
Cc1ccc(S(=O)(=O)Nc2ccc3nc(-c4ccc(F)cc4)oc3c2)cc1,n,n,n,x
CCc1ccc(C(C)NC(=S)NCc2ccc(F)cc2)cc1 (stereo unspecified),n,n,4.5µM,n
COc1ccc(-c2nc3ccccc3n2Cc2ccc(C(C)C)cc2)cc1,n,22µM,n,n
COc1ccc(CNC(=O)/C=C/c2ccccc2[N+](=O)[O-])cc1,n,n,n,n
SMILES,FUS suppressor,TDP-43 yeast inh,Abeta yeast res,aSyn yeast inh
CCCCC1=CC2=C(c3ccco3)C(=O)C(C)(OC(=O)c3ccc(OC)cc3)C(=O)C2=CN1CCCCO (stereo unspecified),u,n,n,n
COc1ccc(S(=O)(=O)N2CCOCC2)cc1OC,x,n,n,n
O=C(Nc1ccccc1Oc1ccccc1)c1cccc([N+](=O)[O-])c1,n,14.1µM,n,u
CCCc1ccc(-c2csc(NC(=O)C3=COCCO3)n2)cc1,n,16µM,n,n
COc1ccc(S(=O)(=O)N2CCC(C(=O)Nc3cccc(C(C)=O)c3)CC2)cc1C,n,n,n,n
O=C(Nc1nc(-c2cccs2)c(C(=O)C(F)(F)F)s1)c1ccccc1,n,n,n,n
COc1ccc(-c2cccc(NC(=O)COc3ccc(Cl)cc3)c2)nn1,n,11.2µM,n,n
